Compound activity deposited in PubChem by National Center for Advancing Translational Sciences (NCATS).
NPC1 prom act: activates the NPC1 promoter. Potency, µM (top dose mostly 9.22 µM), usual class: activators. actives 2.4% (n = 320,000). AID 485313. Huh7 NPC1 promoter luciferase reporter, 24 h; also: nearly all actives have a fitted effect of over 60% in size
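Luminescence from an NPC1 promoter-driven luciferase reporter in stably transfected Huh7 cells was measured after 24 h compound treatment at 37 °C, followed by 10 min ambient incubation with luciferase detection reagent.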
ELG1 genotox: induces genotoxicity in HEK293T cells with luciferase-tagged ELG1 | HEK293T ELG1-luciferase reporter, luminescence, 16 h | Potency, µM (titrated, usually from 46 µM), actives largely listed as activators | actives 1.3% (n = 330,000) | AID 504466; also: nearly all actives have a fitted effect of over 60% in size
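Genotoxicity was scored as increased ELG1-luciferase reporter signal, measured by ONE-Glo luminescence (30 min, room temperature). Compound or vehicle exposure of the HEK293T reporter cells lasted 16 hr at 37°C.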
FLuc modulator: inhibits or activates purified firefly luciferase, miR-21 counter-screen. Potency, µM (titrated, usually from 57.5 µM), usual class: inhibitors. purified FLuc, Km substrates, luminescence inhibition. AID 588342. actives 6.9% (n = 360,000). P08659; also: nearly all actives have a fitted effect of over 55% in size
Target sequence (P08659 whole entry, looked up): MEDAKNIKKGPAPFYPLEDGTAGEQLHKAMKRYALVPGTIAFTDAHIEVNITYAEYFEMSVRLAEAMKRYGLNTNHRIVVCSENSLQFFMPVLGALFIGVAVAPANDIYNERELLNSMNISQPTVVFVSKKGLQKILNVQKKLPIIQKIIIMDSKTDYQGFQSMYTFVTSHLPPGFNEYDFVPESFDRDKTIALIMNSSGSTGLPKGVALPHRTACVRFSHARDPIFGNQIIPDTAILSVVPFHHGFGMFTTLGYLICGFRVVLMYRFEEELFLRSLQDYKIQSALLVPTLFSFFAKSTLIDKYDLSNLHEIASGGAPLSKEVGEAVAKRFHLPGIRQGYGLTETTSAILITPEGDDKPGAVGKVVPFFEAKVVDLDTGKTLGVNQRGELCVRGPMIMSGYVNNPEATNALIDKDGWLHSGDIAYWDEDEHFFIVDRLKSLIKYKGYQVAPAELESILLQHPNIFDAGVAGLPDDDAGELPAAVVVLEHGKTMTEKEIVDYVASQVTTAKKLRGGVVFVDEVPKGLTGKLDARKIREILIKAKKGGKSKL
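Biochemical qHTS of compounds, final roughly 60 µM downward over six points, against 10 nM purified firefly luciferase using Km concentrations of substrates (10 uM D-luciferin, 10 uM ATP) in Tris acetate pH 7.5 buffer; luminescence output.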
Rab9 prom act: activates the Rab9 promoter; actives 2.8% (n = 320,000); AID 485297; Huh7 Rab9 promoter-luciferase reporter, luminescence, 24 h; Potency, µM (series often up to 9.22 µM), actives largely listed as activators; also: nearly all actives have a fitted effect of over 60% in size
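Using Huh7 cells stably transfected with Rab9 promoter–luciferase, compounds were incubated 24 h at 37 °C, 5% CO2; luciferase luminescence was read 10 min after reagent addition.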
SMN2 splice enh: increases expression of the SMN2 splice variant; HEK293 SMN2-luciferase splicing reporter, luminescence, 30-36 h; Potency, µM (doses to about 46.1 µM), hits mostly activators; actives 2.8% (n = 210,000); AID 1458; also: nearly all actives have a fitted effect of over 55% in size
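HEK293 cells carry an SMN2 minigene-luciferase reporter in which exon 7 inclusion puts luciferase in frame. Cells were seeded at 2000 cells/well, attached for 10-12 hours, then exposed to compounds for 30-36 hours at 37C before ONE-Glo luminescence.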
Numbers stand for hits; . = inactive; ? = inconclusive; / = not tested or not shown; [ ] = another dose, or the depositor's remark. Sampled rows, rich in hits. Any-hit rate of the full collection: about 7.4%. Calls follow the shape of the dose curve; as a rule, active = well fitted curve in the direction sought with a large enough effect; inconclusive = small, poorly fitted or top-dose-only effect, or another doubt; inactive = no such curve, though single readings can be large; an effect the other way counts as inactive or inconclusive.

SMILES	NPC1 prom act	ELG1 genotox	FLuc modulator	Rab9 prom act	SMN2 splice enh
Cc1ccc2nc(NC(=O)Cc3cccs3)sc2c1	2.2µM	?	8.5µM	?	?
CC(C)(C)c1ccc(-c2nc3cc(N)ccc3o2)cc1	0.32µM	1.3µM	0.43µM	0.63µM	/
Nc1c(C(=O)Nc2ccc3c(c2)OCCO3)nnn1Cc1ccc(F)cc1	2.5µM	?	?	2.2µM	/
CC(=O)Nc1cccc(/C(C)=N/NC(=O)c2ccc3c(c2)OCO3)c1	.	?	6µM	?	11µM
Cc1ccc(NC(=O)c2ccccc2OCc2ccc([N+](=O)[O-])cc2)nc1	.	?	.	.	.
NS(=O)(=O)c1ccc(NC(=S)N2CCN(C(=O)C3CCCO3)CC2)cc1 (stereo not given)	.	.	4.8µM	.	/
Cc1ccc(N2C(=O)Nc3ccc(Br)cc3C2(O)C(=O)NCCN(C)C)cc1C (stereo not given)	.	.	.	.	/
CCOC(=O)c1ccc2c(c1)NCc1cccc(OC)c1O2	2.5µM	?	5.4µM	2.8µM	/
COc1ccc(/C=N\NC(=O)C2CCCC2)cc1Br	.	.	.	.	/
CCC(=O)N1CCc2cc(S(=O)(=O)NC(Cc3ccccc3)C(=O)Nc3cccc(OC)c3)ccc21 (stereo not given)	/	/	.	/	.
Cc1cc(C(=O)CSc2nnnn2-c2ccccc2)c(C)n1CC1CCCO1 (stereo not given)	2.5µM	?	2.7µM	1.6µM	13µM
Fc1cccc(F)c1CSc1nc2ccccc2[nH]1	1.41µM	?	?	1µM	10µM
CC(=O)Nc1ccc(-c2cn3ccsc3n2)cc1	1.6µM	5.8µM	12µM	1.4µM	10µM
COc1ccccc1C(=O)Nc1cc2ccccc2oc1=O	5.62µM	2.82µM	?	3.98µM	?
Brc1ccc2nc(-c3c[nH]c4ccccc34)cn2c1	2.2µM	?	1.5µM	1µM	10µM
COc1ccc(CC(=O)NC(C)c2ccc(S(N)(=O)=O)cc2)cc1S(=O)(=O)N1CCOCC1 (stereo not given)	.	.	.	.	/
O=S(=O)(O)[C@@H](CO)c1ccccc1 (tested in a mixture with another compound)	/	/	/	/	.[9.22 µM]
Cc1cccc(N2CC(C(=O)Nc3nnc(SCC(=O)NCC4CCCO4)s3)CC2=O)c1 (stereo not given)	.	.	.	.	/
COc1cccc(-c2nnc(SCC(=O)N3CC(C)CC(C)C3)o2)c1 (stereo not given)	.	.	.	.	.
CC(=O)Nc1sc(NC(=O)c2ccc(C)cc2)nc1-c1cccs1	.	.	.	.	11µM
Cc1cc(N2CCC(C(=O)Nc3ccc(Cl)cc3)CC2)n2nc(C)c(-c3ccc(Cl)cc3)c2n1	/	/	.	/	.
O=C(O)CNC(=O)[C@H]1NC(C(F)(F)F)(C(F)(F)F)OC1(C(F)(F)F)C(F)(F)F	/	/	/	/	.[9.22 µM]
O=C(COC(=O)c1cc2ccccc2oc1=O)Nc1ccc(F)cc1F	2.2µM	?	7.6µM	2.5µM	/
O=C(NC1CC1)c1sc2cc(F)ccc2c1Cl	.	?	9.5µM	?	/
COCCOc1ccc(C(F)(F)F)cc1NC(=O)c1ccc(C(F)(F)F)cc1	.	.	.	.	/
SMILES	NPC1 prom act	ELG1 genotox	FLuc modulator	Rab9 prom act	SMN2 splice enh
O=C1CN(C(=O)CSc2ccccn2)c2ccccc2N1	/	.	/	/	/
COc1cc(C(=O)Nc2ccc(C)c(S(=O)(=O)N(C)C)c2)ccc1OCC(=O)N1CCOCC1	.	.	3µM	.	/
COc1ccccc1-n1cc(C(=O)NCC(=O)N2CCN(c3ccccn3)CC2)c2ccccc2c1=O	.	.	3.38µM	.	/
O=c1[nH]c(N/N=C\c2ccc3c(c2)OCO3)nc2ccccc12	0.79µM	?	3.8µM	0.56µM	8.9µM
COc1ccc(CC(=O)Nc2ccccc2C(=O)N2CCOCC2)cc1	.	.	.	.	.
CCOC(=O)C1=C(COC(=O)/C=C/c2cccc(OC)c2)NC(=O)NC1C (stereo not given)	.	.	.	.	/
COc1cc(Cl)ccc1OCc1cc(C(=O)N[C@H]2CCCCNC2=O)no1	?	.	3.4µM	?	/
COC(=O)c1c(C)[nH]c(O)c1C=Nc1ccc(C(C)C)cc1	?	?	8.5µM	?	.
Cc1cc(Cl)ccc1OCc1cn2cccnc2n1	3.5µM	?	12µM	3.2µM	13µM
Cc1cc(=O)[nH]c(SCC(=O)N2CCN(C(=O)c3ccco3)CC2)n1	/	.	/	/	/
Cc1ccc2oc(C(=O)Nc3nnc(CC(C)C)s3)cc(=O)c2c1	/	/	?	/	.
Cc1cc(Nc2ccccc2)n(-c2ccccc2)n1	.	.	.	.	.
C/C(=N/NC(=O)c1ccc(Br)o1)c1cccc(NC(=O)c2ccc(F)cc2)c1	.	.	11µM	.	/
O=C1c2ccccc2NC(c2ccc(-c3ccc(F)cc3)o2)N1O (stereo not given)	2.82µM	?	?	.	/
CCCN(C(=O)c1cc2c(=O)oc3ccccc3c2s1)c1ccc(CC)cc1	/	/	.	/	.
